Outcome and AC50 data for three molecules are collected here from PubChem BioAssay (EPA / NIEHS).

In experiment [1] the target is Cellular tumor antigen p53 (Homo sapiens) (UniProt P04637). The experiment in a line: TOX21_p53_BLA_p2_ratio: Tox21 HCT-116 p53 Agonism Beta-lactamase Assay, Ratio, Phase 2 (AID 2283592; active = hit-call score of the fitted dose curve at least 0.9, where 1 is the maximum). An outline of the steps:
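Ratio endpoint: beta-lactamase cleavage of CCF4-AM, blue (460 nm) over green (530 nm). HCT116 reporter line; 16 h treatment, 37C; substrate 2 h RT.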

Experiment [2] can be described thus: TOX21_p53_BLA_p3_viability: Viability Assessment in the Tox21 HCT-116 p53 Agonism Beta-lactamase Assay, Phase 3 (AID 2283593; active = hit-call score of the fitted dose curve at least 0.9, where 1 is the maximum;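 also: cells exposed to compound for 16 h before reading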). An outline of the steps: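 HCT116 cells, 4000/well, dosed 5 h after plating by pin transfer (217-fold dilution from DMSO stock) and incubated 16 h at 37C, 5% CO2. Viability read as ATP luminescence with CellTiter-Glo after 30 min at room temperature.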

Experiment [3] has as its target Cellular tumor antigen p53 (Homo sapiens) (UniProt P04637). Kind of experiment: TOX21_p53_BLA_p3_ratio: Tox21 HCT-116 p53 Agonism Beta-lactamase Assay, Ratio, Phase 3 (AID 2283596; active = hit-call score of the fitted dose curve at least 0.9, where 1 is the maximum). An outline of the steps:
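Cells were seeded at 4000/well, rested 5 h at 37C, then dosed with DMSO compound solutions (217-fold dilution) for 16 h. CCF4-AM substrate was loaded for 2 h at room temperature, and the 460/530 nm emission ratio was fitted for gain of signal versus DMSO.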

Experiment [4] in a line: TOX21_p53_BLA_p4_viability: Viability Assessment in the Tox21 HCT-116 p53 Agonism Beta-lactamase Assay, Phase 4 (AID 2283597; active = hit-call score of the fitted dose curve at least 0.9, where 1 is the maximum;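 also: hits lower the luminescence signal meaning cytotoxicity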). An outline of the steps:
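Cytotoxicity was inferred from loss of CellTiter-Glo luminescence. HCT116 cells had been dosed with compounds after 5 h plating, incubated 16 h at 37C and 5% CO2, and exposed to the CCF4-AM substrate for 2 h.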

In experiment [5] the target is Cellular tumor antigen p53 (Homo sapiens) (UniProt P04637). The experiment in a line: TOX21_p53_BLA_p5_ratio: Tox21 HCT-116 p53 Agonism Beta-lactamase Assay, Ratio, Phase 5 (AID 2283599; active = hit-call score of the fitted dose curve at least 0.9, where 1 is the maximum). An outline of the steps:
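HCT-116 p53-bla cells (4000/well) plated 5 h, dosed with compound (217-fold DMSO dilution) for 16 h at 37 C; CCF4-AM substrate 2 h at room temperature. Activity is the 460/530 nm emission ratio (405 nm excitation), fitted in gain-of-signal direction versus DMSO.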

The target is the same in experiment [6]. The experiment in a line: TOX21_p53_BLA_p4_ratio: Tox21 HCT-116 p53 Agonism Beta-lactamase Assay, Ratio, Phase 4 (AID 2283601; active = hit-call score of the fitted dose curve at least 0.9, where 1 is the maximum). An outline of the steps:
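HCT-116 p53 beta-lactamase reporter cells (4000/well) preincubated 5 h, then compound (217-fold dilution of DMSO stock) for 16 h at 37C. CCF4-AM substrate added 2 h at room temperature; 460/530 nm emission ratio fitted upward versus DMSO.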

Experiment [7] is described as follows: TOX21_p53_BLA_p5_viability: Viability Assessment in the Tox21 HCT-116 p53 Agonism Beta-lactamase Assay, Phase 5 (AID 2283600; active = hit-call score of the fitted dose curve at least 0.9, where 1 is the maximum). An outline of the steps: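 Luciferase-coupled ATP quantitation of cells treated for 16 h (37C, 5% CO2) with test chemicals delivered in DMSO via a 217-fold dilution; 4000 cells/well; reagent incubated 30 min at room temperature before luminescence reading.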

A short description of experiment [8]: ACEA_ER_AUC_viability: ACEA Biosciences xCELLigence Real-Time Cell Analysis on Estrogen Receptor Agonism for Viability (AID 2283782; active = hit-call score of the fitted dose curve at least 0.9, where 1 is the maximum;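 also: hit means loss of impedance signal meaning reduced cell growth or viability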). An outline of the steps:
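Read-out: real-time electrical impedance (RT-CES) area under curve, loss of signal taken as reduced viability, normalized to DMSO baseline. T-47D cells, charcoal-stripped serum medium, compounds up to 100 uM final, continuous exposure, 80 h.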

A short description of experiment [9]: CCTE_Padilla_ZF_144hpf_TERATOSCORE: (Legacy) CCTE's 144 Hour Post-fertilization zebrafish Assay Teratoscore, Padilla Lab (AID 2283679).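 Also: zebrafish embryos with chorions exposed by immersion from 6-8 hpf to 5 dpf with daily renewal; teratogenicity score from eye scoring of death hatching and malformations at 144 hpf; higher score means more developmental defects relative to DMSO baseline.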 An outline of the steps:
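Larvae scored by eye at 144 hpf for death, hatching and malformations after a day in clean Hanks'. Before that, daily-renewed exposure at 80 uM (0.4% DMSO, 26C) from roughly 6-8 hpf through 5 dpf, 4 embryos per chemical.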

The nature of experiment [10]: CCTE_Shafer_MEA_dev_firing_rate_mean: CCTE's Neural Network Formation Assay for Mean Firing Rate, Shafer Lab (AID 2284031).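 Also: curve fitted for loss of firing so AC50 reflects decreased mean firing rate.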 An outline of the steps:
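Extracellular spike frequency, AUC over DIV 5–12 recordings, in rat cortical neuron MEA cultures dosed from plating; loss direction vs DMSO.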

The nature of experiment [11]: CCTE_Shafer_MEA_dev_per_burst_spike_percent: CCTE's Neural Network Formation Assay for Percent of Spikes in a Burst, Shafer Lab (AID 2284032).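 Also: fitted as a decrease in burst spike percentage below DMSO baseline.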 An outline of the steps: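 Value is trapezoidal AUC over recordings on days 5, 7, 9 and 12 of the well-mean fraction of spikes falling in single-electrode bursts; rat cortical cultures exposed continuously from plating, treatment renewed DIV 5 and 9, fitted downward against DMSO.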

The nature of experiment [12]: CCTE_Shafer_MEA_dev_burst_rate: CCTE's Neural Network Formation Assay for Burst Rate, Shafer Lab (AID 2284042).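 Also: potency for loss of burst rate below DMSO control.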 An outline of the steps:
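Primary rat cortical neurons on PEI-coated 48-well MEA plates (laminin added with cells at plating) (16 electrodes/well), exposed from plating to day 12, dosing renewed at DIV 5 and 9. Burst rate averaged over active electrodes, recorded DIV 5, 7, 9, 12, summarized as AUC; loss versus DMSO.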

Experiment [13] can be described thus: CCTE_Shafer_MEA_dev_bursting_electrodes_number: CCTE's Neural Network Formation Assay for Number of Bursting Electrodes, Shafer Lab (AID 2284043; active = hit-call score of the fitted dose curve at least 0.9, where 1 is the maximum;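 also: potency is for loss of bursting electrodes relative to DMSO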). An outline of the steps:
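Rat cortical primary neurons, 48-well MEA, 16 electrodes/well; dosing DIV 0–12, re-dosed with full media change DIV 5, 9. Recordings DIV 5/7/9/12, AxIS adaptive spike detector; bursting electrode = ≥1 burst/2 min. AUC across days; loss of signal vs DMSO.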

The nature of experiment [14]: CCTE_Shafer_MEA_dev_per_burst_interspike_interval: CCTE's Neural Network Formation Assay for Burst Interspike Interval, Shafer Lab (AID 2284044).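 Also: potency for a decrease of within-burst interspike interval below DMSO level.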 An outline of the steps:
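Rat cortical primary cultures, 16 electrodes/well; compound from plating, renewed with full media change DIV 5 and 9. Spikes via adaptive detector; per-burst ISI well-mean over active bursting electrodes; AUC of DIV 5/7/9/12 recordings; loss-direction fit vs DMSO.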

A short description of experiment [15]: CCTE_Shafer_MEA_dev_burst_duration_mean: CCTE's Neural Network Formation Assay for Mean Burst Duration, Shafer Lab (AID 2284045). An outline of the steps:
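Rat cortical cultures, 1.5 x 10^5 cells/well with laminin drop; continuous dosing days 0–12, media plus treatment refreshed DIV 5, 9. AxIS adaptive spike detection; mean single-electrode burst duration, AUC over four recordings, negative direction vs DMSO.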

Experiment [16] can be described thus: CCTE_Shafer_MEA_dev_interburst_interval_mean: CCTE's Neural Network Formation Assay for Mean Interburst Interval, Shafer Lab (AID 2284046).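 Also: well-mean interburst interval of bursting electrodes as AUC over four recording days; curve fitted for decrease in interburst interval relative to DMSO.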 An outline of the steps: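 Recordings on days 5, 7, 9 and 12 give well-mean interburst interval across actively bursting electrodes, summarized as area under the curve. Cultures: rat cortical neurons, continuous exposure from day 0, compound renewed at feeds; decrease analyzed versus DMSO.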

Experiment [17] can be described thus: CCTE_Shafer_MEA_dev_inter_network_spike_interval_mean: CCTE's Neural Network Formation Assay for Mean Inter-network Spike Interval, Shafer Lab (AID 2284047).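 As to AC50: potency for a decrease in mean inter-network spike interval below DMSO.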 An outline of the steps: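 Primary rat cortical neurons on 16-electrode MEA wells, exposed from plating day 0 through DIV 12, compound renewed at DIV 5 and 9 media changes. Mean interval between network-spike peaks recorded DIV 5, 7, 9, 12; collapsed as trapezoidal AUC, fitted downward versus DMSO.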

Experiment [18] is described as follows: CCTE_Shafer_MEA_dev_network_spike_number: CCTE's Neural Network Formation Assay for Number of Network Spikes, Shafer Lab (AID 2284048).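 Also: synchronized bursts across electrodes counted on days 5 7 9 12 and integrated as AUC; fit as a loss of signal meaning fewer network spikes than DMSO.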 An outline of the steps:
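Rat cortical primary cultures on 48-well MEA (16 electrodes/well); continuous exposure DIV 0–12, full medium and treatment exchange DIV 5, 9. Readout: network spike count, AxIS adaptive detection, recordings DIV 5/7/9/12 collapsed to AUC; loss-of-signal fit, DMSO baseline.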

A short description of experiment [19]: CCTE_Shafer_MEA_dev_network_spike_peak: CCTE's Neural Network Formation Assay for Mean Number of Electrodes in Network Spike, Shafer Lab (AID 2284049).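 Also: fitted for loss of signal meaning fewer electrodes in network spikes than DMSO.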 An outline of the steps:
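Network-spike peak electrode count from recordings on days 5, 7, 9 and 12 was combined as trapezoidal area under the curve. Rat cortical cultures were treated continuously from plating, with compound renewed at each feed (DIV 5, 9); fits versus DMSO.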

A short description of experiment [20]: CCTE_Shafer_MEA_dev_network_spike_duration_std: CCTE's Neural Network Formation Assay for Standard Deviation of Network Spike Duration, Shafer Lab (AID 2284052).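 Also: area under curve of spike duration SD across recording days 5 to 12; hits are decreases in network spike duration SD versus DMSO vehicle.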 An outline of the steps: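 Primary rat cortical neurons on PEI-coated 16-electrode MEA wells, exposed from plating day 0 through day 12 with compound renewed at DIV 5 and 9. Network spike duration SD recorded on days 5, 7, 9, 12, collapsed as trapezoidal AUC; loss-of-signal fit versus DMSO.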

A short description of experiment [21]: CCTE_Shafer_MEA_dev_per_network_spike_spike_number_mean: CCTE's Neural Network Formation Assay for Mean Number of Spikes in a Network Spike, Shafer Lab (AID 2284053).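 Also: fitted as decrease in spikes per network spike relative to DMSO.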 An outline of the steps:
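Primary rat cortical neurons on 48-well, 16-electrode MEA plates were exposed from plating to DIV 12, with dosing renewed on DIV 5 and 9. Spikes per network spike (0.05 s peak window) were recorded on DIV 5, 7, 9 and 12 and collapsed as trapezoidal AUC versus DMSO.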

The nature of experiment [22]: CCTE_Shafer_MEA_dev_per_network_spike_spike_percent: CCTE's Neural Network Formation Assay for Percent of Spikes in a Network Spike, Shafer Lab (AID 2284054). An outline of the steps: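 Read-out: percent of spikes falling in a 0.05 s window at network-spike peak, from spontaneous MEA recordings on days 5, 7, 9 and 12; trapezoidal AUC; loss of signal versus DMSO. Rat cortical cultures, compound present throughout.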

A short description of experiment [23]: CCTE_Shafer_MEA_dev_AB: CCTE's Alamar Blue Assay for Cytotoxicity in the Neural Network Formation Assay, Shafer Lab (AID 2284083; active = hit-call score of the fitted dose curve at least 0.9, where 1 is the maximum;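 also: twelve days of exposure from plating with re-dosing on DIV 5 and 9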). An outline of the steps:
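Primary rat cortical neurons on PEI-coated 48-well MEA plates, 1.5 x 10^5 cells/well in laminin drop; compound exposure from day 0 of plating for twelve days, renewed at medium changes on DIV 5 and 9. Viability read as resazurin reduction by fluorescence, relative to DMSO.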
In general terms: The colour change of resazurin is a common sign of viable cells or microbes.

The nature of experiment [24]: CCTE_Shafer_MEA_dev_mutual_information_norm: CCTE's Neural Network Formation Assay for Mutual Information Normalization, Shafer Lab (AID 2284091).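 Also: mutual information between electrodes summarised as area under curve across four recording days; potency is for a decrease in mutual information relative to DMSO.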 An outline of the steps: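 Neurons from rat cortex were seeded at 1.5 x 10^5 cells/well onto PEI-coated MEAs in a laminin drop, then exposed to compound from day 0 for twelve days. Network recordings on four days gave mutual information, summarised by AUC relative to DMSO.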

Where “and” joins values, the source holds several entries; their conditions need not be identical. Equal entries are not always repeated. Results filed as inconclusive are left out. Where a structure was tested more than once in an assay, its records may differ in their call. Calls of active or inactive are those of the source. The calls were made as follows, unless noted: active = hit-call score of the fitted dose curve at least 0.9, where 1 is the maximum; inactive = score below 0.9.

Sequence of Cellular tumor antigen p53 (Homo sapiens) (P04637 whole entry, looked up): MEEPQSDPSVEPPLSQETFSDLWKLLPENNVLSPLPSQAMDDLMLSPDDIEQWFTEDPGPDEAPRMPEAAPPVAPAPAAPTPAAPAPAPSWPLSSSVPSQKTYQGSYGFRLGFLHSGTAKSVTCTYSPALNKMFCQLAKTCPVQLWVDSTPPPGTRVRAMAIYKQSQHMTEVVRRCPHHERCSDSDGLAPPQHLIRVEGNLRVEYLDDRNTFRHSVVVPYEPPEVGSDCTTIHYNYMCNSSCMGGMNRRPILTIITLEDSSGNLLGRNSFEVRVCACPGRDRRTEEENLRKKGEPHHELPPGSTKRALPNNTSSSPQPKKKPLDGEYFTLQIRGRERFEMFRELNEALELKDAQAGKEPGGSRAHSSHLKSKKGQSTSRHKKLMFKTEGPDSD

For the molecule `CCO[Si](CC(C)C)(OCC)OCC`, the result in experiment [1], in experiment [2], in experiment [3], in experiment [4], in experiment [5] and in [6] was inactive.
Consider `CCOC(=O)COc1ccc(C)cc1`, for which the outcome in [1], in experiment [2], in experiment [3], in experiment [4], in experiment [5] and in experiment [7] was inactive. In addition, the outcome in experiment [6] and in experiment [8] was inactive.
With `CC[C@H](C)C(=O)O[C@H]1CCC=C2C=C[C@H](C)[C@H](CC[C@@H]3C[C@@H](O)CC(=O)O3)[C@H]21`, the result in experiment [1], in experiment [2], in experiment [3], in experiment [4], in experiment [5] and in [7] was inactive. In addition, the result in [6], in experiment [15] and in [17] was inactive. In addition, the AC50 in [9] is 8.02 nM (active) and 2.39 nM (active); in [10], 1.41 µM (active) and 8.96 µM (active); in [11], 1.4 µM (active) and 2.83 µM (active); in experiment [12] it was 253 nM (active) and 2.69 µM (active); in [13], 924 nM (active) and 911 nM (active); in experiment [14], 3.11 µM (active) and 8.52 µM (active). For the same molecule, the AC50 in experiment [16] is 3.03 µM (active) and 2.52 µM (active); in experiment [17] it was 0.696 µM (active); in experiment [18], 71.9 nM (active) and 226 nM (active); in [19], 960 nM (active) and 912 nM (active); in experiment [20], 665 nM (active) and 700 nM (active); in [21], 940 nM (active) and 915 nM (active). The AC50 is 277 nM (active) and 554 nM (active) in experiment [22]; 687 nM (active) and 2.01 µM (active) in experiment [23]; 353 nM (active) and 881 nM (active) in experiment [24].

By AC50 is commonly meant the concentration giving half of the maximal activity seen.
